According to paper PMC5540273 (PLoS ONE, 2017):

Columns and labels:
Details in all cases: concentration: 1 μM, replicates: in singlicate; n = 1
HIPK4 = system: HIPK4
HPK1 = system: HPK1
HUNK = system: HUNK
ICK = system: ICK
IGF1R = system: IGF1R
IKK-alpha = system: T1, IKK-alpha
T1 construct: gene CHUK

IKK-beta = system: T2, IKK-beta
T2 construct: gene IKBKB

IKK-epsilon = system: T3, IKK-epsilon
T3 construct: gene IKBKE

INSRR = system: INSRR
INSR = system: INSR
IRAK1 = system: IRAK1
IRAK3 = system: IRAK3
IRAK4 = system: IRAK4
ITK = system: ITK
[1] = system: JAK1(JH1domain-catalytic)
[2] = system: JAK1(JH2domain-pseudokinase)
[3] = system: JAK2(JH1domain-catalytic)
[4] = system: JAK3(JH1domain-catalytic)
JNK1 = system: T4, JNK1
T4 construct: gene MAPK8

JNK2 = system: T5, JNK2
T5 construct: gene MAPK9
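Also: KINOMEscan kinase panel screen.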

SMILES	%Inh (HIPK4) [%]	%Inh (HPK1) [%]	%Inh (HUNK) [%]	%Inh (ICK) [%]	%Inh (IGF1R) [%]	%Inh (IKK-alpha) [%]	%Inh (IKK-beta) [%]	%Inh (IKK-epsilon) [%]	%Inh (INSRR) [%]	%Inh (INSR) [%]	%Inh (IRAK1) [%]	%Inh (IRAK3) [%]	%Inh (IRAK4) [%]	%Inh (ITK) [%]	%Inh [1] [%]	%Inh [2] [%]	%Inh [3] [%]	%Inh [4] [%]	%Inh (JNK1) [%]	%Inh (JNK2) [%]
COc1ccc(CSc2nnc(-c3ccc4c(c3)CCO4)o2)cc1	0	0	0	0	0	0	0	0	0	0	0	0	0	8	18	0	0	0	0	0
COc1ccc(Nc2nccc(N3CCC(NC(=O)C(C)c4ccc(Cl)cc4)CC3)n2)cc1 (stereo not drawn) [GSK1379812]	0	39	10	0	0	0	0	100	0	15	6	18	0	22	26	6	0	0	1	14
COc1ccc(-c2coc3ccc(-c4nnc(C)o4)cc23)cc1	8	0	0	0	12	0	0	0	0	14	0	0	9	0	15	0	3	0	0	0
COc1ccc(Nc2nccc(N3CCC(NC(=O)C(C)c4ccc(Cl)cc4)C3)n2)cc1 (stereo not drawn) [GSK1379735]	9	51	0	18	0	0	0	0	28	11	1	10	3	14	10	0	24	0	12	0
CN1c2ccc(-c3ccc(C(N)=O)cc3)cc2-c2[nH]ncc2S1(=O)=O	4	28	0	0	5	0	0	0	0	0	0	10	0	0	0	37	27	0	0	0
CS(=O)(=O)CCNCc1nc(-c2ccc3ncnc(Nc4ccc(OCc5ccccc5)c(Cl)c4)c3c2)cs1.Cl [GW582764]	0	44	5	0	4	28	5	0	0	0	28	0	13	44	2	0	10	0	15	0
Cc1nccc(-c2c(-c3ccc(F)cc3)ncn2CCCN2CCOCC2)n1.Cl [SB-282975]	50	3	16	39	3	14	12	0	11	3	39	0	30	24	0	17	37	9	13	40
Cc1cnc(N)c(/C=C/c2cncc(C(=O)NCCc3ccc(Cl)cc3Cl)c2)c1.Cl [GSK190937]	17	45	10	0	8	19	46	29	0	31	16	0	0	0	0	0	0	0	0	18
CNCc1ccc2nc(NC(=O)c3ccc(C(C)(C)C)cc3)cn2c1	5	12	19	27	0	8	6	15	2	9	13	0	0	0	0	17	3	3	18	6
COC(=O)C(Cc1ccccc1)NC(=O)NC1CCN(c2ccnc(Nc3ccc(F)cc3)n2)C1 (stereo not drawn) [GSK1379714]	0	51	0	0	8	0	0	34	0	1	33	0	3	4	16	0	59	0	17	1
Fc1ccc(-c2nn3cccc(F)c3c2-c2ccncc2)cc1 [GW475620]	22	0	0	0	47	0	0	14	0	13	9	2	0	0	10	30	17	0	61	93.5
CSc1ccc(-c2nc3n(c2-c2ccncc2)CCC3)cc1 [SKF-105561]	2	0	21	18	0	5	6	12	0	5	21	0	6	12	8	15	4	0	31	49
NS(=O)(=O)c1cccc(N/C=C2\C(=O)Nc3ccc(S(=O)(=O)Cc4c(Cl)cccc4Cl)cc32)c1 [GSK398099]	0	49	0	15	0	0	15	26	0	5	32	5	19	12	11	0	3	0	5	21
Cn1cncc1-c1cc2c(Nc3ccc(OCc4ccccc4)cc3)ncnc2cn1 [GW281179]	0	25	8	5	4	0	6	4	0	2	30	1	17	12	14	0	4	0	13	1
Cc1ccc(NC(=O)Nc2ccc(Cl)c(C(F)(F)F)c2)cc1-c1ccc(C(=O)Nc2ccncc2)cc1 [GSK1398470]	8	56	9	4	26	0	0	29	5	23	0	9	0	18	5	0	0	0	16	14
Cc1cccc2c(-c3ccncn3)c(-c3ccc(F)cc3)nn12 [GW515532]	8	3	0	9	0	37	18	0	16	75	0	8	3	7	5	6	36	0	33	74
CNc1nc(-c2ccc3c(N)n[nH]c3c2)cc(N2C[C@@H](C(=O)NC3CCCCC3)OC[C@H]2C)n1 [GSK2375584]	0	14	21	12	8	0	0	30	0	6	21	0	0	10	11	0	0	0	3	0
O=c1cc(N2CCOCC2)nc2n(Cc3cccc(Cl)c3Cl)c3ccccc3n12 [GSK2299009]	0	19	0	14	5	0	0	37	7	0	12	15	4	13	24	0	0	0	7	32
CNc1nc(-c2ccc3c(N)n[nH]c3c2)cc(N2C[C@@H](C(=O)Nc3ccccc3)CC[C@H]2C)n1 [GSK2298859]	0	18	0	0	11	0	0	24	0	0	0	0	8	12	0	0	0	0	2	15
CC(=O)c1cccc(NC(=O)NC2CCN(c3ccnc(Nc4ccc(F)cc4)n3)C2)c1 (stereo not drawn) [GSK1379710]	0	50	0	5	0	4	1	33	0	12	27	11	7	8	21	9	25	0	16	13
COc1ccc(CSc2nnc(-c3ccc4ncsc4c3)o2)cc1C(F)(F)F	0	0	1	0	0	0	0	0	1	0	0	0	9	0	25	0	0	0	0	0

SMILES	%Inh (HIPK4) [%]	%Inh (HPK1) [%]	%Inh (HUNK) [%]	%Inh (ICK) [%]	%Inh (IGF1R) [%]	%Inh (IKK-alpha) [%]	%Inh (IKK-beta) [%]	%Inh (IKK-epsilon) [%]	%Inh (INSRR) [%]	%Inh (INSR) [%]	%Inh (IRAK1) [%]	%Inh (IRAK3) [%]	%Inh (IRAK4) [%]	%Inh (ITK) [%]	%Inh [1] [%]	%Inh [2] [%]	%Inh [3] [%]	%Inh [4] [%]	%Inh (JNK1) [%]	%Inh (JNK2) [%]
COC(=O)C(NC(=O)NC1CCN(c2ccnc(Nc3ccc(F)cc3)n2)C1)c1ccccc1 (stereo not drawn) [GSK1379712]	8	51	0	9	5	0	0	32	0	2	31	6	0	0	17	5	0	0	1	0
CCn1c(-c2ccccc2)nc2cnccc21 [SB-733416]	0	48	0	46	7	37	43	19	2	4	45	4	38	1	0	0	30	0	21	3
COc1ccc(Nc2nccc(N3CCC(NC(=O)c4cc5ccccc5s4)C3)n2)cc1 (stereo not drawn) [GSK1379738]	0	48	0	10	0	21	25	28	0	5	37	15	19	8	15	0	100	0	22	10
Cl.Cl.Cl.N#Cc1ccc(CCNc2nccc(-c3cccc(CN4CCNCC4)c3)n2)cc1 [GSK2137462]	26	48	0	5	11	0	0	20	0	87	0	0	0	7	3	6	0	0	32	0
Cc1ccc(NC(=O)c2ccc(Cl)cc2)cc1-c1ccc(C(=O)Nc2ccncc2)cc1 [GSK1398467]	0	36	8	0	11	12	6	15	0	0	30	3	14	8	0	0	0	0	19	15
Cc1ccccc1-c1cc(-c2c[nH]nc2-c2ccccn2)ccn1 [GW680061]	0	32	27	0	2	46	38	0	0	28	28	2	4	12	4	0	12	0	38	30
COc1ccc(Nc2nccc(NCCNC(=O)Nc3cc(C)ccc3C)n2)cc1 [GSK1379899]	0	40	0	18	7	8	9	1	0	0	0	8	3	10	0	0	16	0	20	0
O=C(Nc1n[nH]c2nc(-c3cccs3)c(Br)cc12)C1CCCC1 [SB-743341]	4	14	23	65	3	0	0	4	26	2	0	0	0	10	0	0	0	0	69	44
O=C1NC(=O)C(c2ccc(Cl)cc2)=C1Nc1ccc(O)cc1 [SB-340867]	0	35	0	0	0	0	0	0	0	0	0	0	0	0	0	0	14	0	3	0
CC(C)c1ccc(O)cc1Nc1ccnc2ccc(C(F)(F)F)cc12 [GW482059]	10	23	0	0	3	0	0	0	7	0	0	19	0	0	1	0	35	0	3	0
Cc1ccc(NC(=O)Nc2ccccc2F)cc1-c1ccc(C(=O)Nc2ccncc2)cc1 [GSK1398477]	0	44	31	18	0	0	6	19	11	16	0	31	1	19	12	0	12	0	28	27
Fc1ccc(-c2nc[nH]c2-c2ccncc2)cc1 [SB-217360]	0	0	55	0	3	9	0	0	0	24	0	0	0	5	0	28	27	0	79	95.6
O=C(Nc1n[nH]c2nc(-c3cccs3)c(Br)cc12)C1CC1 [SB-735297]	10	16	0	24	0	0	9	0	0	0	0	0	0	0	13	21	20	0	40	15
CS(=O)(=O)CCNCc1nc(-c2ccc3ncnc(Nc4ccc5c(cnn5Cc5ccccc5)c4)c3c2)cs1.Cl.Cl [GW569716]	0	32	28	2	19	38	8	0	0	0	37	0	19	17	0	0	0	0	12	2
CC[C@@H]1CO[C@H](C(=O)Nc2ccccc2)CN1c1cc(-c2ccc3c(N)n[nH]c3c2)nc(NC)n1 [GSK2376236]	0	15	0	0	0	0	1	6	0	10	0	5	0	3	11	0	0	0	0	17
Nc1ncnc2occ(-c3ccc4c(c3)CCN4C(=O)Cc3cc(F)ccc3F)c12 [GSK2645446]	0	31	0	0	0	0	0	41	0	0	0	0	0	0	0	0	0	0	0	0
Cc1c(Cn2c(C)c(C)n3c(=O)cc(N4CCOCC4)nc23)cccc1C(F)(F)F [GSK2328680]	0	33	0	0	0	7	0	0	52	0	0	0	0	15	0	0	0	0	50	0
COC(=O)c1cccc(NC(=O)NC2CCN(c3ccnc(Nc4ccc(F)cc4)n3)C2)c1 (stereo not drawn) [GSK1379725]	0	51	0	17	0	0	5	0	0	0	0	0	14	8	4	0	0	0	17	28
Cn1cnc2c(N)ncnc21 [SKF-97623]	0	33	17	0	46	0	0	0	0	0	0	0	0	7	19	0	0	6	1	0
Nc1nccc(-c2c(-c3ccc(F)cc3)ncn2C2CCN(Cc3ccccc3)CC2)n1 [SB-219980]	0	11	37	1	0	0	0	5	1	0	0	0	0	7	0	0	0	0	62	95.2
CCn1c(-c2c(N)noc2C)nc2cnccc21 [SB-737856]	0	41	0	4	0	7	0	0	0	0	15	29	34	16	8	0	11	0	15	23
